Measurements taken from PubChem BioAssay.
A number with no mark means an inactive call. Active and inactive are the calls of the source.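 The calls were made as follows: active = thallium flux through the channel raised or lowered by more than 3 SD from vehicle-only wells, actives on both sides; inactive = the rest.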

Experiments:
Assay in all cases: BK channel mutant inhibitors and activators – cell-based, U2OS BacMam, thallium flux, beta subunits, selectivity assay, profiling panel (AID 1259406);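 also: initial slope of Thallos dye fluorescence rise after thallium is added; log ratio against the mean of 0.3% DMSO vehicle wells on the same plate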
[1] = test system: F380Y; settings: U2OS BacMam BK variants, at 30 µM
[2] = test system: F380Y/beta1; settings: U2OS BacMam BK variants, at 30 µM
[3] = test system: F380Y/beta2Delta; settings: U2OS BacMam BK variants, at 30 µM
[4] = test system: F380Y/beta4; settings: U2OS BacMam BK variants, at 30 µM
[5] = target: Calcium-activated potassium channel subunit alpha-1 (Homo sapiens) + Leucine-rich repeat-containing protein 26 (Homo sapiens) (UniProt Q12791+Q2I0M4); settings: U2OS BacMam BK variants, F380Y/Slo1WT/gamma1, at 30 µM
Calcium-activated potassium channel subunit alpha-1 (Homo sapiens) + Leucine-rich repeat-containing protein 26 (Homo sapiens), sequence (Q2I0M4 whole entry, looked up, one chain of several): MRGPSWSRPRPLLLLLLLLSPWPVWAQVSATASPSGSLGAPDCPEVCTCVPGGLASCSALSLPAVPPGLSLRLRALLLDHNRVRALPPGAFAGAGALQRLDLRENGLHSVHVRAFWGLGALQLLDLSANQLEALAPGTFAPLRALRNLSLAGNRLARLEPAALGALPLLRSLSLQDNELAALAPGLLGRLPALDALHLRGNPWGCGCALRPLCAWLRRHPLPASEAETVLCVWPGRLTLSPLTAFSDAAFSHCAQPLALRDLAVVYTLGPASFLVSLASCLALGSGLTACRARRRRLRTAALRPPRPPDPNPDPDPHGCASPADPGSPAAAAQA

[6] = test system: R275C; settings: U2OS BacMam BK variants, at 30 µM
[7] = test system: R275C/beta1; settings: U2OS BacMam BK variants, at 30 µM
[8] = test system: R275C/beta2Delta; settings: U2OS BacMam BK variants, at 30 µM
[9] = test system: R275C/beta4; settings: U2OS BacMam BK variants, at 30 µM
[10] = test system: R275C/Slo1WT/beta2; settings: U2OS BacMam BK variants, at 30 µM

| SMILES | log fold change Tl+ flux [1] | log fold change Tl+ flux [2] | log fold change Tl+ flux [3] | log fold change Tl+ flux [4] | log fold change Tl+ flux [5] | log fold change Tl+ flux [6] | log fold change Tl+ flux [7] | log fold change Tl+ flux [8] | log fold change Tl+ flux [9] | log fold change Tl+ flux [10] |
| --- | --- | --- | --- | --- | --- | --- | --- | --- | --- | --- |
| O=S(=O)(CCN1CCN(Cc2ccccc2)CC1)c1ccc(F)cc1 | -0.000988 | 0.0135 | 0.0237 | 0.0241 | 0.000113 | 0.0486 | 0.0249 | 0.00728 | 0.0441 | -0.0289 |
| Cc1nc(C)c(C(=O)O)c(-c2ccsc2)c1C(=O)O | 0.00149 | 0.0257 | -0.0103 | 0.0238 | 0.0233 | 0.0307 | 0.0388 | -0.00263 | 0.00868 | 0.0152 |
| Oc1ccccc1C=NCCN=Cc1ccccc1O | -0.0379 | -0.0045 | 0.0233 | 0.122 (active) | 0.00734 | 0.0166 | -0.00586 | 0.0216 | 0.00607 | 0.0616 |
| COCCCNC(=O)C(C#N)=CN(C)C | -0.062 | -0.0601 | -0.103 (active) | 0.0041 | -0.0197 | -0.0308 | -0.0584 | -0.0395 | -0.0325 | 0.0541 |
| CN1CCN(S(=O)(=O)c2ccc(CNC(=O)c3ccccc3)s2)CC1 | -0.0286 | -0.0353 | -0.0627 | -0.0096 | -0.0465 | 0.0435 | 0.0151 | -0.00195 | 0.00386 | -0.0258 |
| Cn1cnc([N+](=O)[O-])c1Sc1cccs1 | 0.0486 | 0.0187 | 0.0459 | 0.0453 | 0.029 | 0.00916 | 0.0118 | 0.0288 | 0.0285 | 0.0293 |
| CS(=O)(=O)C(C#N)=NNc1ccc(OC(F)(F)F)cc1 | 0.0798 | 0.148 (active) | 0.0975 | 0.0278 | 0.0802 | 0.0522 | 0.0751 | 0.119 (active) | 0.0407 | -0.0347 |
| O=S(=O)(c1ccc(N2CCOCC2)nc1)N1CCN(c2c(Cl)cncc2Cl)CC1 | 0.0448 | -0.00781 | 0.0236 | -0.00865 | -0.039 | 0.00433 | 0.0279 | 0.0194 | -0.0287 | 0.00545 |
| O=C(CN1CCOCC1)Nc1ccccc1Sc1nccc(C(F)(F)F)n1 | 0.0122 | -0.00692 | -0.0219 | -0.00275 | 0.0522 | -0.0101 | -0.0285 | -0.0136 | 0.0162 | 0.0195 |
| COC(OC)c1ccc(C#N)c(SC)n1 | 0.0176 | -0.0051 | 0.00992 | 0.0407 | -0.00294 | -0.0258 | -0.00195 | 0.0434 | -0.0479 | -0.0163 |
| Cc1ccc(C)n1N(C)c1ccc([N+](=O)[O-])cn1 | -0.186 (active) | -0.0343 | -0.0717 | 0.0203 | -0.0125 | -0.0076 | -0.0949 | -0.0509 | 0.0498 | 0.00416 |
| CSc1nc(N)nc(-c2cccs2)n1 | 0.02 | 0.0489 | 0.0165 | 0.0265 | 0.0393 | -0.0182 | 0.00143 | 0.042 | 0.0144 | 0.0475 |
| C#CC1(NC(=O)c2ccc(-c3ccc(CC)cc3)cc2)CCCCC1 | 0.0109 | 0.0082 | 0.0141 | 0.0366 | 0.047 | 0.0116 | -0.0162 | -0.00151 | 0.0306 | -0.00603 |
| Cc1c(O)nc2ccccn2c1=O | 0.0365 | -0.00065 | 0.0329 | 0.00904 | 0.0423 | -0.0111 | 0.0248 | 0.00886 | 0.0309 | 0.0209 |
| N=C(N)Cc1c(Cl)cccc1Cl | 0.017 | 0.00557 | -0.000365 | -0.0202 | -0.0432 | 0.0228 | 0.0441 | 0.028 | 0.0274 | 0.00537 |
| O=C(Nc1ccc(F)cc1)N1CCN(Cc2ccccc2)CC1 | 0.0438 | 0.00516 | 0.00491 | 0.032 | 0.0285 | 0.0233 | 0.0689 | -0.00966 | 0.0882 (active) | 0.000608 |
